Screening results as filed in PubChem.
Sampled rows, rich in hits. Any-hit rate of the full collection: about 9.9%.
Tau fluor counter: counter-screen for tau fibril formation inhibitors | tau K18 P301L Alexa594 fluorescence, heparin fibrillization | Potency, µM (titrated, usually from 57.7 µM) | actives 0.93% (n = 280,000); active = well fitted curve in the direction sought with a large enough effect; inconclusive = small, poorly fitted or top-dose-only effect, or another doubt; inactive = no such curve, though single readings can be large; an effect the other way counts as inactive or inconclusive; also: nearly all actives have a fitted effect of over 55% in size
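Human tau K18 P301L (15 uM unlabeled, 0.24 uM Alexa 594-labeled) in 100 mM sodium acetate pH 7 with 20 uM heparin, 6 hr at 37 C. ThT 30 uM added, 1 hr ambient; Alexa 594 FP and total fluorescence read at 555/632 nm.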
JMJD2E inh: inhibitors of human JMJD2E histone demethylase. B2RXH2. JMJD2E catalytic domain, FDH-coupled NADH fluorescence (FDH is formaldehyde dehydrogenase). Potency, µM (titrated, usually from 57.1 µM), actives largely listed as inhibitors. actives 1.6% (n = 230,000). AID 2147; also: nearly all actives have a fitted effect of over 50% in size
Tau fibril FP: tau fibrillization inhibition (FP) | K18 P301L tau heparin fibrillization, Alexa594 FP, 6 h | Potency, µM (highest dose often 57.7 µM), hits mostly inhibitors | P10636 | actives 0.39% (n = 280,000); active = well fitted curve in the direction sought with a large enough effect; inconclusive = small, poorly fitted or top-dose-only effect, or another doubt; inactive = no such curve, though single readings can be large; an effect the other way counts as inactive or inconclusive; also: nearly all actives have a fitted effect of over 55% in size
Target sequence (P10636 561-689 P618L limits assumed): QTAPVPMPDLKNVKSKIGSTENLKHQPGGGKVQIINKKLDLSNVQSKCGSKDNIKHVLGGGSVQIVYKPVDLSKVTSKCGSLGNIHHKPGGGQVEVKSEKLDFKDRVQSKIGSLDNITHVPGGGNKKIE
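FP of Alexa 594-tau after heparin (20 uM) induction. Substrate: human K18 P301L, 15 uM unlabeled, 0.24 uM labeled. Buffer 100 mM sodium acetate pH 7. 6 hr, 37 C.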
HPGD inh: HPGD (human) dehydrogenase inhibition; AID 894; Potency, µM, usual class: inhibitors; purified HPGD, NADH fluorescence kinetic, PGE2 substrate; actives 4.3% (n = 150,000)
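20 nM HPGD preincubated 15 min at room temperature with compound in 50 mM Tris-HCl pH 8, 0.01% Tween 20. Started with 1 mM NAD+ and 30 uM prostaglandin E2; NADH fluorescence (360/450 nm) read 5 times over 30-s intervals, last minus first.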
Tau ThT inhib: blocks human tau fibril formation measured by thioflavin T. actives 2.1% (n = 270,000). P10636. Potency, µM (top dose mostly 57.4 µM), usual class: inhibitors. recombinant tau K18 P301L (four-repeat tau fragment), heparin-induced fibrillization, ThT fluorescence; active = well fitted curve in the direction sought with a large enough effect; inconclusive = small, poorly fitted or top-dose-only effect, or another doubt; inactive = no such curve, though single readings can be large; an effect the other way counts as inactive or inconclusive; also: nearly all actives have a fitted effect of over 55% in size
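Heparin-induced fibrillization of the P301L-mutant K18 repeat-domain fragment of human tau was followed by ThT binding in quantitative high-throughput format.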
ALDH1A1 inh: ALDH1A1 (human) enzyme inhibition | Purified ALDH1A1, NADH fluorescence, propionaldehyde substrate | Potency, µM (titrated, usually from 75.3 µM), usual class: inhibitors | actives 7.3% (n = 220,000) | AID 1030
Target sequence (P00352 whole entry, looked up): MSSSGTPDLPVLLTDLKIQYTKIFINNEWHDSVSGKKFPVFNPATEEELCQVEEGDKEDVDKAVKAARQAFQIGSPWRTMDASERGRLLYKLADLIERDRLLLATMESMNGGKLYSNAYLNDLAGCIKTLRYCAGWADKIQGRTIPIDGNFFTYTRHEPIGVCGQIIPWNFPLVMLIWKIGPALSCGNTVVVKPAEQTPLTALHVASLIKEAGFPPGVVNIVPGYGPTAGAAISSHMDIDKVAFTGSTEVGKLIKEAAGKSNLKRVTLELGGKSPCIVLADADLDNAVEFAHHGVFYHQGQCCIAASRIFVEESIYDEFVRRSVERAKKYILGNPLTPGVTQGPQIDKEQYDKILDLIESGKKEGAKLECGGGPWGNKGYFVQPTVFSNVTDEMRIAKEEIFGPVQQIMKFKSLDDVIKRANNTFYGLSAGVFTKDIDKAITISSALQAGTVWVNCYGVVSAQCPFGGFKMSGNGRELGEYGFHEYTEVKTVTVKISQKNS
Numbers stand for hits; [ ] = remark or other dose. Unless noted, calls follow the shape of the dose curve; as a rule, active = well fitted inhibition curve with a large enough effect (not every such curve was filed as active); inconclusive = small, poorly fitted or top-dose-only effect, or another doubt; inactive = no such curve, though single readings can be large or run the other way.

What do the screens show for `COc1ccc(C2C(=O)N(C3CCCCCC3)CC(=O)N2Cc2ccc(C)cc2)cc1OC` (stereo unspecified)?
Tau fluor counter: inactive; Tau fibril FP: inactive; Tau ThT inhib: inactive

Results for CCN(CC)c1ccc(C(=S)NC2CCCCC2)cc1 ?
Tau fluor counter: inconclusive; JMJD2E inh: inactive; Tau fibril FP: inactive; Tau ThT inhib: inconclusive; ALDH1A1 inh: 7.9µM

What do the screens show for `N#CC1=C(N)OC2=C(CN(Cc3ccccc3)C/C2=C\c2cccnc2)C1c1cccnc1` (stereo unspecified)?
Tau fluor counter: inactive; JMJD2E inh: inconclusive; Tau fibril FP: inactive; HPGD inh: inactive; Tau ThT inhib: inconclusive; ALDH1A1 inh: 1.26µM

How did CCOC(=O)OCC1OC(c2ccccc2)C=CC1OC(=O)OCC (stereo unspecified) do in these assays?
Tau fluor counter: inactive[11.6 µM]; Tau fibril FP: inactive[11.6 µM]; Tau ThT inhib: inactive[11.5 µM]; ALDH1A1 inh: inactive[13.5 µM]

What do the screens show for `COc1ccc(-c2csc(CCN3N=C(C)CC3=O)n2)cc1`?
Tau fluor counter: inactive; JMJD2E inh: inconclusive; Tau fibril FP: inactive; Tau ThT inhib: inconclusive; ALDH1A1 inh: 2µM

How did COCCCNC(=O)c1cccc(OC)c1OC do in these assays?
Tau fluor counter: inactive; JMJD2E inh: inactive; Tau fibril FP: inactive; HPGD inh: 7.1µM; Tau ThT inhib: inactive; ALDH1A1 inh: inactive

What do the screens show for `Cc1cc(C)n(-c2nnc(Nc3ccc(C)c(C)c3)c3ccccc23)n1`?
Tau fluor counter: inconclusive; Tau fibril FP: inactive; Tau ThT inhib: inactive

Results for Cc1ccc(CC2CC(=O)N(c3ccc(C)cc3)C2=O)cc1 (stereo unspecified) ?
Tau fluor counter: inactive; JMJD2E inh: inactive; Tau fibril FP: inactive; Tau ThT inhib: inactive; ALDH1A1 inh: inactive

What do the screens show for `COC(=O)/C(N=Nc1cccc(C(F)(F)F)c1)=C(\C)O`?
Tau fluor counter: inactive; JMJD2E inh: inactive; Tau fibril FP: inactive; HPGD inh: inactive; Tau ThT inhib: inactive; ALDH1A1 inh: inactive

What do the screens show for `O=[N+]([O-])c1cccnc1N/N=C/c1ccccc1O`?
Tau fluor counter: inactive; JMJD2E inh: inactive; Tau fibril FP: inactive; Tau ThT inhib: inconclusive; ALDH1A1 inh: 89µM

What do the screens show for `Cc1ccc(C)c(C(=O)CSc2n[nH]c(C(C)C)n2)c1`?
Tau fluor counter: inactive; JMJD2E inh: inactive; Tau fibril FP: inactive; HPGD inh: 16µM; Tau ThT inhib: inactive; ALDH1A1 inh: inactive

What do the screens show for `CCc1ccc(S(=O)(=O)c2nnn3c2nc(NCCc2ccccc2)c2sccc23)cc1`?
Tau fluor counter: inconclusive; Tau fibril FP: inconclusive; Tau ThT inhib: inactive

How did Cc1ccc(-n2[nH]c(C)c(/C=N/c3ccccn3)c2=O)cc1 do in these assays?
Tau fluor counter: inactive; JMJD2E inh: inconclusive; Tau fibril FP: inactive; HPGD inh: inactive; Tau ThT inhib: inactive; ALDH1A1 inh: inactive

What do the screens show for `Cc1ccc2c(c1)N(C(=O)Nc1cccc3c1CCCC3)CC(C)O2` (stereo unspecified)?
Tau fluor counter: inconclusive; Tau fibril FP: inactive; Tau ThT inhib: inactive

How did Cc1ccc2cc(C=C(C#N)C#N)c(N3CCCCC3)nc2c1 do in these assays?
Tau fluor counter: inactive; JMJD2E inh: inactive; Tau fibril FP: inconclusive; HPGD inh: inactive; Tau ThT inhib: 25µM; ALDH1A1 inh: 7.9µM

Results for O=C(c1ccc(N2CCOCC2)cc1)c1cccs1 ?
Tau fluor counter: inactive; JMJD2E inh: inactive; Tau fibril FP: inactive; HPGD inh: 13µM; Tau ThT inhib: inconclusive; ALDH1A1 inh: inconclusive

How did COC(=O)C1CCN(C(=O)COc2ccc(Cl)cc2)CC1 do in these assays?
Tau fluor counter: inactive; JMJD2E inh: inactive; Tau fibril FP: inactive; HPGD inh: inactive; Tau ThT inhib: inactive; ALDH1A1 inh: inactive

How did COCCSc1ccccc1C(=O)NCC1CCCO1 (stereo unspecified) do in these assays?
Tau fluor counter: inactive; JMJD2E inh: inactive; Tau fibril FP: inactive; HPGD inh: inactive; Tau ThT inhib: inactive; ALDH1A1 inh: inactive

Results for CCOC(=O)/C(=N\Nc1ccccc1)S(=O)(=O)c1ccccc1 ?
Tau fluor counter: inactive; JMJD2E inh: inactive; Tau fibril FP: inactive; HPGD inh: 14.1µM; Tau ThT inhib: inactive; ALDH1A1 inh: 15.8µM

What do the screens show for `Cc1c(C(=O)NCCSc2ccc(Cl)cc2)cccc1[N+](=O)[O-]`?
Tau fluor counter: inactive; JMJD2E inh: inactive; Tau fibril FP: inactive; HPGD inh: inactive; Tau ThT inhib: inactive; ALDH1A1 inh: inactive

Results for c1ccc(COC2CCCN(Cc3nc(-c4cnccn4)no3)C2)cc1 (stereo unspecified) ?
Tau fluor counter: inactive; JMJD2E inh: inactive; Tau fibril FP: inactive; Tau ThT inhib: inactive; ALDH1A1 inh: inactive

How did CCc1ccc(C(C(=O)NCc2ccc(OC)cc2)N(CCOC)C(=O)Cc2cccs2)cc1 (stereo unspecified) do in these assays?
Tau fluor counter: inactive; JMJD2E inh: inactive; Tau fibril FP: inactive; HPGD inh: inactive; Tau ThT inhib: inactive; ALDH1A1 inh: 1.26µM

How did CCCCC1=CC2=C(OC(C)=O)C(=O)C(C)(OC(=O)c3ccc(Cl)nc3)C(=O)C2=CO1 (stereo unspecified) do in these assays?
Tau fluor counter: inconclusive; JMJD2E inh: inactive; Tau fibril FP: inconclusive; HPGD inh: inactive; Tau ThT inhib: 22µM; ALDH1A1 inh: inactive

How did Cc1ccc(OCCCC(=O)NCc2ccco2)cc1 do in these assays?
Tau fluor counter: inactive; JMJD2E inh: inactive; Tau fibril FP: inactive; HPGD inh: 25.1µM; Tau ThT inhib: inactive; ALDH1A1 inh: inactive

How did CC(=O)N1CCCc2cc(S(=O)(=O)N(C)CC(=O)Nc3cccc(Cl)c3C)ccc21 do in these assays?
Tau fluor counter: inactive; Tau fibril FP: inactive; Tau ThT inhib: inactive

How did CCN(CC)c1ccc(SS(=O)(=O)O)cc1 do in these assays?
Tau fluor counter: inactive; JMJD2E inh: inactive; Tau fibril FP: inconclusive; HPGD inh: 8.9µM; Tau ThT inhib: inconclusive; ALDH1A1 inh: 13µM

Results for O=C(CN1CCc2ccccc21)NCc1ccc2c(c1)OCO2 ?
Tau fluor counter: inactive; JMJD2E inh: inactive; Tau fibril FP: inactive; HPGD inh: inactive; Tau ThT inhib: inactive; ALDH1A1 inh: inconclusive

Results for Cc1[nH]c(=S)sc1Cc1ccc(Cl)c(Cl)c1 ?
Tau fluor counter: inactive; JMJD2E inh: inactive; Tau fibril FP: inactive; HPGD inh: 15.8µM; Tau ThT inhib: inactive; ALDH1A1 inh: 25.1µM

What do the screens show for `Cc1[nH]n(C2=NCCS2)c(=O)c1N=Nc1cccc(C(F)(F)F)c1`?
Tau fluor counter: inactive; JMJD2E inh: inconclusive; Tau fibril FP: inactive; Tau ThT inhib: 13µM; ALDH1A1 inh: inactive

How did COc1ccc(/C(O)=C2/C(=O)C(=O)N(Cc3ccco3)C2c2cccs2)cc1 (stereo unspecified) do in these assays?
Tau fluor counter: inactive; JMJD2E inh: inconclusive; Tau fibril FP: inconclusive; HPGD inh: inactive; Tau ThT inhib: inconclusive; ALDH1A1 inh: inactive
